This is a sample that favours compounds with a hit; in the whole collection about 3.4% have one here.
HIV Env fusion: blocks HIV Env-driven cell-cell fusion | HeLa-JRFL Env/CEM21 cell fusion, luciferase | hit rate 1.1% among 360,000 | AID 651610 | inhibition, % at 12.3 µM;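 active means mean replicate inhibition score of at least 50 and every replicate individually at or above 50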;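 further: 0% = plate neutral controls and 100% = maraviroc near 300 nM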
MITF TRPM1 HTS: MITF TRPM1 promoter activation in melanoma cells; SK-MEL-5 TRPM1-promoter luciferase, 24 h; % of positive control, neutral wells = 0; activation, % at 12.5 µM; hit rate 0.75% among 300,000;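 active means mean activation of at least 80% with every replicate also reaching 80%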;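 further: 0% = neutral control wells and 100% = parthenolide positive control wells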
Wnt act: Wnt/beta-catenin pathway activation. Wnt/beta-catenin reporter cell assay, activator, plate reader. activation, % at 9.35 µM. hit rate 1.2% among 300,000. AID 743398; in the data active means activation above about 30%, passing the limit was not always enough;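 further: 0% = neutral control wells and 100% = positive control wells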
miR-122 sensor: blocks miR-122 activity in Huh7 sensor cells; AID 602342; hit rate 0.3% among 340,000; activation (reporter increase), % at 12.5 µM; Huh7 miR-122 Renilla luciferase sensor, 48 h; neutral wells = 0, positive control = 100;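 active means mean replicate activation score at least 90 and every replicate individually at or above 90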;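 further: higher luciferase means less miR-122 activity so hits act as miR-122 inhibitors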
esBAF inh: blocks esBAF chromatin remodeling in mouse ES cells. Bmi1-luciferase knock-in reporter, 24 h; 100% = twice the neutral-well signal. reporter increase, % at 12.5 µM. hit rate 2% among 350,000. AID 602393; in the data active means activation above about 40%;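 further: 0% = median of the plate's neutral control wells and 100% = double that signal; a rise in the Bmi1 reporter signal indicates esBAF inhibition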
* marks the source's active call; other numbers are inactive results; ? = inconclusive; / = no result given; [ ] = dose if it differs, or a comment.

SMILES | HIV Env fusion | MITF TRPM1 HTS | Wnt act | miR-122 sensor | esBAF inh
Cc1ccc(C(=O)NCc2ccco2)cc1S(=O)(=O)Nc1cccc(C)c1C | -27 | -9 | / | 244* | 5
Cc1ccc(NCCC(=O)c2cccs2)cc1C | -34 | 106* | -1 | 2 | 68*
Cc1ccc2nc(-c3cccc(Br)c3)c(CC3CCCCC3)n2c1 | -29 | / | 24 | 9 | 46*
Cc1ccc(NC(=O)COc2ccccc2[N+](=O)[O-])nc1 | -32 | 0 | 54* | -8 | -15
COc1cccc(C(=O)/C=C/Nc2cc(C)ccc2O)c1 | -169 | 64 | / | -8 | 63*
COc1cc(/C=N/Nc2ccc(C(=O)O)cc2)cc(OC)c1OC | -18 | ? | 25 | -2 | 56*
CCCCN(C)S(=O)(=O)c1ccc(C(=O)N=c2sc3cc(NC(C)=O)ccc3n2C)cc1 | -124 | 2 | 39* | -1 | /
O=c1n(-c2ccccc2)c(=O)n2n1CC(COc1ccccc1)=C1[C@@H](CCc3ccccc3)OB(O)C[C@@H]12 | -120[16.7 µM] | / | / | / | /
Cn1c(CCN2CCN(c3ccccn3)CC2)nc2cc(NC(=O)COc3ccccc3)ccc21 | 7 | -12 | -2 | 8 | 2
CCN=c1scc(C)n1/N=C/c1ccsc1 | -101 | ? | / | -3 | /
CCCNC(=O)N(C)C[C@H]1Oc2cc(-c3ccc(C)cc3)ccc2S(=O)(=O)N([C@@H](C)CO)C[C@H]1C | -18[16.7 µM] | / | / | -14[16.7 µM] | 3
Cc1ccccc1Cn1nc(C)c(NC(=O)c2noc3c2CC(C(C)(C)C)CC3)c1C (configuration not stated) | 56* | 10 | / | 1 | 5
O=C(Nc1ccc2ccccc2n1)c1ccccc1Cl | -139 | 57 | 36* | -4 | 17
Cc1cccc(Cc2cnc(NC(=O)c3ccc(C)o3)s2)c1 | -58 | 88* | 51* | 17 | /
C=C(C)CNC(=O)CCc1nnc(Cc2cccc(C(F)(F)F)c2)o1 | -92 | 78 | 56* | / | /
CNC[C@H]1Oc2cc(-c3ccccc3F)ccc2S(=O)(=O)N([C@H](C)CO)C[C@@H]1C | -18[16.7 µM] | / | / | 2[16.7 µM] | 4
O=C(C[C@@H]1C[C@H]2c3cc(NS(=O)(=O)c4ccccc4)ccc3O[C@H]2[C@H](CO)O1)NCC(F)(F)F | 47[16.7 µM] | / | / | 5[16.7 µM] | 4
N/C(CC(=O)Nc1ccc(F)c(Cl)c1)=N\OC(=O)c1cccs1 | -12 | / | -1 | / | /
S=C(Nc1ccccc1Cl)NC1CCCCCC1 | 5 | 7 | 2 | 149* | 9
C/C(=N\NC(=O)c1ccco1)c1ccc(NC(=O)c2cccs2)cc1 | -23 | 32 | 39* | / | /
COc1ccc(NC(=O)Nc2ccc3c(c2)CC(=O)N([C@H](C)CO)C[C@@H](C)[C@@H](CN(C)S(C)(=O)=O)O3)cc1 | -18[16.7 µM] | / | / | 9[16.7 µM] | 0
Cc1cccc(COC[C@H](Cc2ccccc2)N2CCN(C(=O)c3ccc(C(F)(F)F)cc3)CCC2=O)c1 | 39 | / | -2 | / | /
COc1cc(/C=N/Nc2ccc([N+](=O)[O-])cn2)cc(OC)c1O | 1 | 11 | -10 | / | /
COc1cccc(-c2ccc3n(c2=O)C[C@@H]2[C@@H](CO)[C@H](C(=O)N(C)C)[C@H]3N2CC2CC2)c1 | / | / | / | -1[16.7 µM] | -5
COc1ccc(/[N+]([O-])=C/c2ccco2)cc1 | -241 | 89* | 46* | -4 | 55*
SMILES | HIV Env fusion | MITF TRPM1 HTS | Wnt act | miR-122 sensor | esBAF inh
Cc1ccc(NCCC(=O)c2cccs2)cc1Cl | -93 | 29 | 19 | -11 | 55*
CC(=O)N(C)C[C@H]1Oc2ncc(-c3cccc(C#N)c3)cc2C(=O)N([C@@H](C)CO)C[C@H]1C | 12[16.7 µM] | / | / | 3[16.7 µM] | -1
CCN(CC)c1ccc2cc(C(C)=O)c(=O)oc2c1 | -47 | 12 | 28 | 0 | /
COc1ccc(N=Nc2nc3ccc(Br)cc3n2C)cc1 | -287 | 69 | / | -4 | 52*
CC1CCc2c(sc(NC(=O)c3ccco3)c2C(=O)O)C1 (configuration not stated) | 4 | 13 | 23 | 12 | 3
CCN1C(=O)[C@H]2[C@@H](c3ccc(C)cc3)N3C(=O)N(c4ccc(C)cc4)C(=O)[C@@]3(C)[C@H]2C1=O | -5 | -1 | 3 | -1 | -8
COC(=O)[C@]12C[C@H](CC(=O)NCC34CC5CC(CC(C5)C3)C4)C(=O)N(CCC3=CCCCC3)C1=C[C@H](C(C)(C)C)O[C@@H]2C | 53 | / | -13 | / | /
O=C1C=C(c2ccc(F)cc2OCc2ccccc2)C[C@@H](c2ccc(Cl)cc2)C1 | 76* | 3 | -8 | -5 | -17
O=C(C[C@H]1CC[C@H](NC(=O)Nc2ccc3c(c2)OCO3)[C@H](CO)O1)NCc1ccc(F)cc1 | 12[16.7 µM] | / | / | / | -5
CC(=O)c1cc2c(=O)c3cc(C)ccc3oc2nc1C | / | 56 | / | -2 | 60*
COCC(=O)N(C)C[C@@H]1Oc2cc(-c3ccc(F)cc3)ccc2S(=O)(=O)N([C@@H](C)CO)C[C@H]1C | 8[16.7 µM] | / | / | 1[16.7 µM] | 0
C[C@H]1CN([C@@H](C)CO)C(=O)c2cc(C#CC3(O)CCCC3)cnc2O[C@H]1CN(C)C(=O)C1CCOCC1 | / | / | / | -1[16.7 µM] | -9
CC(=O)c1cccc(OCc2cc(C(=O)N3C[C@H]4CC[C@H]3C4)no2)c1 | -13 | 47 | 1 | -10 | ?
C[C@H]1CN([C@@H](C)CO)C(=O)c2cc(C#CC3CC3)cnc2O[C@H]1CN(C)C(=O)CC1CC1 | -11[16.7 µM] | / | / | 0[16.7 µM] | -3
CC(C)(C)c1ccc(OCCC(=O)Nc2cccc(S(=O)(=O)N3CCOCC3)c2)cc1 | 75* | 0 | -3 | / | /
Cc1ccccc1NS(=O)(=O)c1cc(C(=O)Nc2cccc(N(C)S(C)(=O)=O)c2)ccc1C | 33 | -9 | -9 | / | -3
C[C@@H]1CN([C@H](C)CO)C(=O)c2cc(NC(=O)NC3CCCCC3)ccc2O[C@@H]1CN(C)Cc1ccc(Oc2ccccc2)cc1 | / | / | / | 21[16.7 µM] | -3
c1ccc2c(c1)CCc1c(-c3ccncc3)n[nH]c1-2 | / | -14 | 44* | -7 | 33
COc1ccccc1/C=N/n1c(N)c(S(=O)(=O)c2cccs2)c2nc3ccccc3nc21 | -40 | / | / | -12 | 41*
O=C(CCc1nnc(CCCc2ccccc2)o1)NC(C1CC1)C1CC1 | -29 | 73 | 29 | / | /
O=C(NCC[C@@H]1CC[C@@H](NS(=O)(=O)c2cccc(F)c2)[C@@H](CO)O1)C1CCC1 | -4[16.7 µM] | / | / | / | -2
CN(CCO)S(=O)(=O)c1ccc2c(c1)C(=NNC(N)=O)c1cc(S(=O)(=O)N(C)CCO)ccc1-2 | 12 | 0 | 46* | -1 | -2
Cc1cc(NC(=O)CN2CCC(n3nnc4cc(C(F)(F)F)ccc43)CC2)no1 | / | -16 | -1 | -5 | 7
S=C(NCc1cccs1)Nc1cccc(Cl)c1 | / | 5 | 1 | 220* | 7
C[C@@H]1CCCCO[C@H](CN(C)S(=O)(=O)c2cn(C)cn2)[C@@H](C)CN([C@@H](C)CO)C(=O)c2cc(NC(=O)Nc3ccc4c(c3)OCO4)ccc2O1 | -10[16.7 µM] | / | / | 20[16.7 µM] | 40
CC1CC(=O)c2ccccc2C1C (configuration not stated) | -28 | -9 | -3 | / | -12
CS(=O)(=O)Nc1cccc(NC(=O)c2cccc3c(-c4ccc(F)c(F)c4)coc23)c1 | 2 | / | -1 | 5 | 52*
